UGM FP inh = inhibitors of M. tuberculosis UDP-galactopyranose mutase; 320,000 tested, 0.06% active; purified UGM, fluorescence polarization probe displacement; inhibition, % at 10 µM; P9WIQ1; in the data active = inhibition above about 10%, passing the limit was not always enough
Mtb FBA inh = Mtb fructose-bisphosphate aldolase inhibition | AID 588726 | inhibition, % at 1 µM | 360,000 tested, 2.3% active | purified M. tuberculosis FBA, fluorescence read-out | P9WQA3; in the data active = inhibition above about 27%;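 note: 0% = vehicle and 100% = reference inhibitor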
RecA intein inh = blocks M. tuberculosis RecA intein splicing; AID 2221; inhibition, % (concentration not given with the values); 290,000 tested, 0.75% active; cell-free RecA intein splicing, fluorescence; P9WHJ3; in the data active = inhibition above about 30%;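 note: 0% = vehicle wells and 100% = reference inhibitor control wells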
Rv3671c inh = inhibitors of M. tuberculosis serine protease Rv3671c; P9WHR9; inhibition, % at 5.96 µM; 320,000 tested, 0.048% active; in the data active = inhibition above about 38%;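 note: extracellular domain of Rv3671c used as enzyme; 0% = enzyme with DMSO and 100% = no enzyme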
Target sequence (P9WHR9 whole entry, looked up, the tested form may be a part): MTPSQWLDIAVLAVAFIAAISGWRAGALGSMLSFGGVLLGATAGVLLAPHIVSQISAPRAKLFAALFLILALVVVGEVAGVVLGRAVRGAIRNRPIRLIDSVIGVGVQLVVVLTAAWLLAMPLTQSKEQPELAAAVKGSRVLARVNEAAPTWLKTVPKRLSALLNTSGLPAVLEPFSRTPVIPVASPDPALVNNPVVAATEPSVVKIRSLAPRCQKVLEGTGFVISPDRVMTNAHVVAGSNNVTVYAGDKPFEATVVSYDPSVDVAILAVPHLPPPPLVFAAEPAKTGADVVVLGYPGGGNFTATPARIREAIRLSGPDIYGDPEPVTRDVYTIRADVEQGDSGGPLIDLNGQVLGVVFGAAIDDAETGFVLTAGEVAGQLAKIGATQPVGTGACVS
GDH-TPI counter = GDH-TPI coupled enzyme inhibition counter-screen; GDH-TPI coupled enzyme counterscreen, NADH absorbance; inhibition, % at 4.8 µM; 360,000 tested, 1.2% active; in the data active = inhibition above about 30%;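 note: 0% = DMSO wells and 100% = wells lacking the enzyme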
Mtb betalactam = beta-lactam sensitization of Mtb H37Rv | M. tuberculosis H37Rv growth with meropenem, percent inhibition | inhibition, % at 25 µM | 330,000 tested, 0.27% active | AID 434955; call rule not given here;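 note: growth measured after seven days incubation then overnight dye step; 0% = bacteria only wells and 100% = bacteria with antibiotic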
Active calls of the source: *. Hits are enriched below; roughly 4% of the tested compounds scored in any of these assays.

What do the screens show for `CC1(C)Cc2c(cnn2-c2ccccc2)C(=O)/C1=N\NC(=O)c1ccccc1N`?
UGM FP inh: 0; Mtb FBA inh: 2; RecA intein inh: 1; Rv3671c inh: -6; GDH-TPI counter: 18; Mtb betalactam: 2

How did COc1cc(-c2cc(C(=O)O)c3cc4c(cc3n2)OCCO4)cc(OC)c1OC do in these assays?
UGM FP inh: 2; Mtb FBA inh: -3; Rv3671c inh: 2; GDH-TPI counter: 20; Mtb betalactam: 4

How did COc1cc(NC(=O)c2cccs2)ccc1NC(=O)c1ccco1 do in these assays?
UGM FP inh: 5; Mtb FBA inh: 2; RecA intein inh: -2; Rv3671c inh: -10; GDH-TPI counter: 35*; Mtb betalactam: 17

Results for OC(c1ccc(-c2ccccc2)cc1)c1ncc(-c2ccccc2)[nH]1 (stereo unspecified) ?
Mtb FBA inh: -3; GDH-TPI counter: 2

Results for O=C(Nc1ccc(F)cc1)c1nn(-c2ccccc2)c(=O)cc1Cl ?
Mtb FBA inh: 1; RecA intein inh: 31*; GDH-TPI counter: 6

How did CC[C@]12c3[nH]c4ccc(OC)cc4c3CCN1C(=O)C(CC(=O)NCCCN(C)C)C[C@@H]2C(=O)N1CCN(C(=O)c2ccco2)CC1 (stereo partly specified) do in these assays?
Mtb FBA inh: 1; GDH-TPI counter: 2

How did COc1ccc(CCNC(=O)c2cc(S(=O)(=O)N3CCOCC3)cn2C)cc1OC do in these assays?
UGM FP inh: 2; Mtb FBA inh: 3; RecA intein inh: -2; Rv3671c inh: -4; GDH-TPI counter: 5; Mtb betalactam: 7

How did Cc1c(O)ccc(C(=O)COc2ccccc2F)c1O do in these assays?
UGM FP inh: 2; Mtb FBA inh: 2; RecA intein inh: -1; Rv3671c inh: -8; GDH-TPI counter: 22; Mtb betalactam: 4

Results for CN(CC(=O)Nc1ccc(F)cc1)C(=O)CSc1nncs1 ?
UGM FP inh: -2; Mtb FBA inh: 4; RecA intein inh: 0; Rv3671c inh: -5; GDH-TPI counter: 11; Mtb betalactam: -6

What do the screens show for `O=C(Nc1ccc(-c2cn3ccccc3n2)cc1)c1cccs1`?
UGM FP inh: -2; Mtb FBA inh: 0; RecA intein inh: -12; Rv3671c inh: -18; GDH-TPI counter: 14; Mtb betalactam: 2

Results for COc1ccc(C(=O)Nc2nnc(-c3ccco3)s2)cc1 ?
UGM FP inh: -2; Mtb FBA inh: 12; RecA intein inh: 6; Rv3671c inh: -3; GDH-TPI counter: 46*; Mtb betalactam: 1

How did COc1ccc([C@H]2CC(=O)C=C(c3cccc(C(F)(F)F)c3)C2)cc1 do in these assays?
UGM FP inh: -1; Mtb FBA inh: 0; Rv3671c inh: -8; GDH-TPI counter: 8; Mtb betalactam: 33

What do the screens show for `C=CCN(CC=C)c1cnn(-c2nc3ccccc3[nH]2)c(=O)c1Cl`?
UGM FP inh: 2; Mtb FBA inh: 2; RecA intein inh: -5; Rv3671c inh: 4; GDH-TPI counter: 19; Mtb betalactam: 0

What do the screens show for `COc1ccc(C2CC(c3ccc(C(F)(F)F)cc3)=NN2c2ccc(S(N)(=O)=O)cc2)cc1` (stereo unspecified)?
Mtb FBA inh: 155*; GDH-TPI counter: 10

How did O=C(O)c1ccc(N(c2ccccc2)c2ccccc2)cc1 do in these assays?
UGM FP inh: 0; Mtb FBA inh: active; Rv3671c inh: 4; GDH-TPI counter: 15; Mtb betalactam: 13

How did Cc1ccc(CSc2ncnc3c2cnn3-c2ccccc2)cc1 do in these assays?
UGM FP inh: -1; Mtb FBA inh: 1; RecA intein inh: 0; Rv3671c inh: 1; GDH-TPI counter: 2; Mtb betalactam: 12

What do the screens show for `CC1CC(C)CN(C(=O)COC(=O)c2nccnc2N)C1` (stereo unspecified)?
UGM FP inh: 3; Mtb FBA inh: 180*; Rv3671c inh: -8; GDH-TPI counter: 1; Mtb betalactam: 2

How did O=C(c1cn(-c2ccccc2)nc1-c1cccs1)N1CCOCC1 do in these assays?
UGM FP inh: -6; Mtb FBA inh: -2; RecA intein inh: -1; Rv3671c inh: 0; GDH-TPI counter: 3; Mtb betalactam: 1

What do the screens show for `NC(c1csc(Nc2ccc(C(=O)c3ccccc3)cc2)n1)c1ccccc1Cl` (stereo unspecified)?
Mtb FBA inh: 2; GDH-TPI counter: 13

Results for CC(C)(C)NC(=O)CN(C(=O)C1(C)CC(=O)N=C2C=CC=CN21)C1CCCC1 (stereo unspecified) ?
UGM FP inh: 0; Mtb FBA inh: 120*; RecA intein inh: 0; Rv3671c inh: -6; GDH-TPI counter: 19; Mtb betalactam: -25

Results for COc1cc(/C=N/Nc2nc3ccccc3[nH]2)ccc1O ?
UGM FP inh: -4; Mtb FBA inh: 3; RecA intein inh: 3; Rv3671c inh: 11; GDH-TPI counter: 50*; Mtb betalactam: 7

How did CCn1c(-c2ccc(N(C)C)cc2)nc2ccccc21 do in these assays?
UGM FP inh: 4; Mtb FBA inh: active; RecA intein inh: 2; Rv3671c inh: 2; GDH-TPI counter: 17; Mtb betalactam: 2

Results for N#CCCN1CCN(C(=S)c2ccc(-c3cccc(Cl)c3)o2)CC1 ?
UGM FP inh: -1; Mtb FBA inh: -3; RecA intein inh: 5; Rv3671c inh: -14; GDH-TPI counter: 39*; Mtb betalactam: 74

Results for Cc1noc(C)c1-c1ccc(C(=O)NCc2cccnc2)c2occc12 ?
Mtb FBA inh: 5; GDH-TPI counter: 5

How did Cc1ccccc1S(=O)(=O)/N=C(/Nc1nc2ccccc2s1)c1ccccc1 do in these assays?
UGM FP inh: 5; Mtb FBA inh: 3; Rv3671c inh: 3; GDH-TPI counter: 44*; Mtb betalactam: -8

Results for CCC1CCCCN1CCCNC(=O)c1ccc2c(c1)c(C)c(C)n2C (stereo unspecified) ?
UGM FP inh: -2; Mtb FBA inh: 4; RecA intein inh: 1; Rv3671c inh: -16; GDH-TPI counter: -3; Mtb betalactam: -4

Results for COc1ccc(-c2cn3ccccc3n2)cc1OC ?
UGM FP inh: 1; Mtb FBA inh: 159*; RecA intein inh: -3; Rv3671c inh: 1; GDH-TPI counter: 6; Mtb betalactam: 21

From PubChem
